Whole data set: some 140,000 sequences, median “enrichment ratio after two sorts for PhoP signalling” near 0, cut for the highest 2% near 11. What follows is part of a selection rich in the highest values, with near analogues and random picks from the rest.
B1: PhoQ; a variant is named by its letters at X, in order, P23837 (parent)
chain: MKKLLRLFFPLSLRVRFLLATAAVVLVLSLAYGMVALIGYSVSFDKTTFRLLRGESNLFYTLAKWENNKLHVELPENIDKQSPTMTLIYDENGQLLWAQRDVPWLMKMIQPDWLKSNGFHEIEADVNDTSLLLSGDHSIQQQLQEVREDDDDAEMTHSVAVNVYPATSRMPKLTIVVVDTIPVELKSSYMVWSWFIYVLSANLLLVIPLLWVAAWWSLRPIEALAKEVRELEEHNRELLNPATTRELTSLVRNLNRLLKSERERYDKYRTTLTDLTHSLKTPLXXLQXXLRSLRSEKMSVSDAEPVMLEQISRISQQIGYYLHRASMRGGTLLSRELHPVAPLLDNLTSALNKVYQRKGVNISLDISPEISFVGEQNDFVEVMGNVLDNACKYCLEFVEISARQTDEHLYIVVEDDGPGIPLSKREVIFDRGQRVDTLRPGQGVGLAVAREITEQYEGKIVAGESMLGGARMEVIFGRQHSAPKDE

Variants of: B1
Assay: enrichment ratio after two sorts for PhoP signalling (ratio (wild type AVST 3.29)); higher = more functional
Conditions: with PhoP (E. coli)

Row | Variant | enrichment ratio
1 | IEAT | ≤ 0.25
2 | WPAK | ≤ 0.25
3 | GFQM | ≤ 0.25
4 | YNLK | ≤ 0.25
5 | DYIY | ≤ 0.25
6 | KRVH | ≤ 0.25
7 | PCSH | ≤ 0.25
8 | ESFE | ≤ 0.25
9 | QFHQ | ≤ 0.25
10 | GIIK | ≤ 0.25
11 | IAHY | ≤ 0.25
12 | VMDH | ≤ 0.25
13 | AGWL | ≤ 0.25
14 | AHQM | ≤ 0.25
15 | AGCE | 6.71
16 | AGQM | 15.8
17 | AGCL | 15.2
18 | RGCM | ≤ 0.25
19 | AGCS | 10.8
20 | AGCI | 14
21 | QGCM | 1.34
22 | YWCL | ≤ 0.25
23 | AKQM | ≤ 0.25
24 | TGCM | 16.3
25 | YRSY | ≤ 0.25

Row | Variant | enrichment ratio
26 | NQKY | ≤ 0.25
27 | VYPF | 1.11
28 | GMYR | ≤ 0.25
29 | RCYS | ≤ 0.25
30 | YPFH | ≤ 0.25
31 | AGCQ | 23
32 | AGQP | ≤ 0.25
33 | AGCM | 13.6
34 | ANCM | 6.06
35 | AWCM | ≤ 0.25
36 | YWCQ | ≤ 0.25
37 | GNWY | ≤ 0.25
38 | SFTF | ≤ 0.25
39 | HKIE | ≤ 0.25
40 | QMVR | ≤ 0.25
41 | KSVL | ≤ 0.25
42 | KRVL | ≤ 0.25
43 | VRVL | ≤ 0.25
44 | SLVL | 1.22
45 | FSVL | 11.7
46 | SSVA | 10.9
47 | TRVL | 11.6
48 | SSVL | 13.8
49 | FCVL | 0.336
50 | SHQM | 0.951

Row | Variant | enrichment ratio
51 | ITPF | ≤ 0.25
52 | PVFC | ≤ 0.25
53 | QDST | ≤ 0.25
54 | QTQP | ≤ 0.25
55 | ISEK | ≤ 0.25
56 | KQRD | ≤ 0.25
57 | AYKP | ≤ 0.25
58 | SNCG | 13.5
59 | EQCG | ≤ 0.25
60 | SQCG | 24.3
61 | LQCG | ≤ 0.25
62 | IQCG | ≤ 0.25
63 | SPCG | 1.67
64 | ERSH | ≤ 0.25
65 | EHYT | ≤ 0.25
66 | TDGY | 11.5
67 | MMGY | ≤ 0.25
68 | THGY | 13.8
69 | STGY | 8.87
70 | ADGY | ≤ 0.25
71 | MTGY | 14.4
72 | LTGY | ≤ 0.25
73 | TGGY | 7.07
74 | MEGY | 11.2
75 | MTGR | ≤ 0.25

Row | Variant | enrichment ratio
76 | MFGY | ≤ 0.25
77 | NHGY | ≤ 0.25
78 | GYHY | ≤ 0.25
79 | MGHH | ≤ 0.25
80 | LMID | ≤ 0.25
81 | YTGY | ≤ 0.25
82 | TTGY | 20.5
83 | KSGY | ≤ 0.25
84 | FSGY | ≤ 0.25
85 | TSGY | 14.8
86 | GTGY | ≤ 0.25
87 | EHTS | ≤ 0.25
88 | KLNV | ≤ 0.25
89 | PLEP | ≤ 0.25
90 | KFAF | ≤ 0.25
91 | KLER | 0.976
92 | LRTC | ≤ 0.25
93 | GPSH | ≤ 0.25
94 | REFT | ≤ 0.25
95 | WYPR | ≤ 0.25
96 | FIPD | ≤ 0.25
97 | IALL | 8.58
98 | HYLL | ≤ 0.25
99 | HFLL | ≤ 0.25
100 | HALL | 12.4

Row | Variant | enrichment ratio
101 | LFLL | ≤ 0.25
102 | AKLL | 14.3
103 | AALL | 14.9
104 | AILL | 4.86
105 | AYLL | ≤ 0.25
106 | MYLL | ≤ 0.25
107 | MKLL | 11.4
108 | ERET | ≤ 0.25
109 | DVMR | ≤ 0.25
110 | IMCE | ≤ 0.25
111 | DQPA | ≤ 0.25
112 | YWCG | ≤ 0.25
113 | VLVV | ≤ 0.25
114 | DQYW | ≤ 0.25
115 | CFLG | ≤ 0.25
116 | KMML | ≤ 0.25
117 | NMLL | ≤ 0.25
118 | AMLL | 14.2
119 | KKLL | ≤ 0.25
120 | TKLL | 16.2
121 | HKLL | 1.86
122 | KMLL | ≤ 0.25
123 | VNCN | ≤ 0.25
124 | GPQD | ≤ 0.25
125 | AVSQ | 14.8

Row | Variant | enrichment ratio
126 | AVTC | 6.81
127 | AVMI | 15.6
128 | AVMW | ≤ 0.25
129 | AVFQ | ≤ 0.25
130 | AVPS | ≤ 0.25
131 | AVMV | 2.94
132 | AVPC | ≤ 0.25
133 | AVSK | 16.9
134 | AVSC | 12.2
135 | AVHP | ≤ 0.25
136 | AVWI | ≤ 0.25
137 | MDVN | ≤ 0.25
138 | FYFS | ≤ 0.25
139 | KVID | ≤ 0.25
140 | GEKS | ≤ 0.25
141 | MTIG | ≤ 0.25
142 | NDGW | ≤ 0.25
143 | SKVW | ≤ 0.25
144 | AVPA | ≤ 0.25
145 | AVTK | 17.9
146 | AVWN | ≤ 0.25
147 | AVAW | 22.5
148 | AVRW | ≤ 0.25
149 | NVAW | ≤ 0.25
150 | AVFW | ≤ 0.25

Row | Variant | enrichment ratio
151 | AKAW | ≤ 0.25
152 | AVNL | ≤ 0.25
153 | AVPI | 2.35
154 | AVTW | 43.5
155 | AVMN | 18.8
156 | LTGM | ≤ 0.25
157 | MQNP | ≤ 0.25
158 | KLMC | ≤ 0.25
159 | LHAE | ≤ 0.25
160 | DSVM | ≤ 0.25
161 | KHEF | ≤ 0.25
162 | FSFL | 1.26
163 | WYFI | ≤ 0.25
164 | EMFN | ≤ 0.25
165 | SEHM | 23.7
166 | QEHM | 10.7
167 | KYHM | ≤ 0.25
168 | TEHM | 58.9
169 | YYHM | ≤ 0.25
170 | TGHM | 4.7
171 | EAYE | ≤ 0.25
172 | GGYY | ≤ 0.25
173 | ALWM | ≤ 0.25
174 | ANIM | 4.25
175 | ANAM | 32.2

Row | Variant | enrichment ratio
176 | TLAM | 3.04
177 | ALAM | 12.2
178 | ADAM | 3.24
179 | AIAM | 6.08
180 | AAAM | 10.1
181 | AKAM | 13.1
182 | IDWP | ≤ 0.25
183 | HREC | ≤ 0.25
184 | GNSH | 1.23
185 | IQIR | ≤ 0.25
186 | DTPS | ≤ 0.25
187 | GPWS | ≤ 0.25
188 | ESVV | ≤ 0.25
189 | CSLP | ≤ 0.25
190 | CSLA | 2.15
191 | CSLS | 21.9
192 | CSLT | 11.7
193 | CSFT | ≤ 0.25
194 | CSLY | 0.296
195 | NPIK | ≤ 0.25
196 | DVWP | ≤ 0.25
197 | DDAS | ≤ 0.25
198 | MVTH | 2.25
199 | SEAH | 31.6
200 | SFAH | ≤ 0.25

Row | Variant | enrichment ratio
201 | TEAH | 40
202 | MCAH | 2.04
203 | MKAH | ≤ 0.25
204 | HPAH | ≤ 0.25
205 | GVAH | 0.601
206 | QEAH | ≤ 0.25
207 | MVAH | 12.3
208 | NEAH | ≤ 0.25
209 | MEAH | 28.9
210 | YETW | ≤ 0.25
211 | REHR | ≤ 0.25
212 | VKCV | ≤ 0.25
213 | MGTW | ≤ 0.25
214 | FNVE | ≤ 0.25
215 | NWYH | ≤ 0.25
216 | HLAW | ≤ 0.25
217 | VCYP | ≤ 0.25
218 | MRAI | ≤ 0.25
219 | TEFK | 1.68
220 | HELA | ≤ 0.25
221 | HELG | 12.3
222 | HPLG | ≤ 0.25
223 | MFLG | 0.27
224 | NELG | 2.34
225 | HYLG | ≤ 0.25

Row | Variant | enrichment ratio
226 | MPLG | ≤ 0.25
227 | MELG | 22.3
228 | TELG | 27.4
229 | EFRW | ≤ 0.25
230 | YYAI | ≤ 0.25
231 | AISP | ≤ 0.25
232 | SFQS | ≤ 0.25
233 | NRHR | ≤ 0.25
234 | MSNW | ≤ 0.25
235 | PCTN | ≤ 0.25
236 | TDQW | ≤ 0.25
237 | LVST | ≤ 0.25
238 | RVEC | ≤ 0.25
239 | YTTF | ≤ 0.25
240 | ASTF | 11.8
241 | AHTF | ≤ 0.25
242 | AVTF | 11.4
243 | CSTF | 15.8
244 | ATTF | 18.8
245 | CITF | ≤ 0.25
246 | CTTF | ≤ 0.25
247 | LTTF | ≤ 0.25
248 | ASHF | ≤ 0.25
249 | ADTF | ≤ 0.25
250 | AVHF | ≤ 0.25

Row | Variant | enrichment ratio
251 | QRGI | ≤ 0.25
252 | VSMY | ≤ 0.25
253 | YGPL | ≤ 0.25
254 | AGVR | ≤ 0.25
255 | TLEC | ≤ 0.25
256 | VESY | ≤ 0.25
257 | YITC | ≤ 0.25
258 | QKNA | ≤ 0.25
259 | KSTF | ≤ 0.25
260 | AKTF | 2.43
261 | AITF | 15
262 | IPNS | ≤ 0.25
263 | WFEY | ≤ 0.25
264 | AYPG | ≤ 0.25
265 | TDTK | ≤ 0.25
266 | KDLN | ≤ 0.25
267 | TDLN | 14.9
268 | TDLS | 18
269 | TDTH | 8.19
270 | TDLT | 7.28
271 | TDLA | 14
272 | CDLS | ≤ 0.25
273 | TDTI | 14.6
274 | LTLS | ≤ 0.25
275 | TDYI | ≤ 0.25

Row | Variant | enrichment ratio
276 | LTLN | ≤ 0.25
277 | VMTR | ≤ 0.25
278 | STQS | ≤ 0.25
279 | KTAN | ≤ 0.25
280 | DFLN | ≤ 0.25
281 | NTCK | ≤ 0.25
282 | QLKF | ≤ 0.25
283 | TFQG | 12.3
284 | NFQG | ≤ 0.25
285 | KAQG | ≤ 0.25
286 | NVQG | ≤ 0.25
287 | PVQG | ≤ 0.25
288 | PLQG | ≤ 0.25
289 | PFQG | ≤ 0.25
290 | TVQG | 14.6
291 | GGQG | ≤ 0.25
292 | RGQG | ≤ 0.25
293 | TGQG | 15.7
294 | TLQG | 11.8
295 | VFKH | ≤ 0.25
296 | NHHA | ≤ 0.25
297 | ILFN | ≤ 0.25
298 | FTCA | ≤ 0.25
299 | STNQ | 1.23
300 | FWKT | ≤ 0.25

Row | Variant | enrichment ratio
301 | LMTM | ≤ 0.25
302 | HAQG | ≤ 0.25
303 | TMQG | 11.9
304 | EMQG | ≤ 0.25
305 | TITY | ≤ 0.25
306 | SNWM | ≤ 0.25
307 | TQAM | 25.5
308 | GTAM | ≤ 0.25
309 | SNCK | 0.609
310 | FQAM | ≤ 0.25
311 | SFAT | ≤ 0.25
312 | SQAT | 12.5
313 | SNAM | 13.5
314 | NQAM | ≤ 0.25
315 | SLAT | ≤ 0.25
316 | TTAM | 17.5
317 | ITAM | 0.308
